DAX1 inh-1 – inhibits human nuclear receptor DAX1; 0.99% of 340,000 active; AID 504766; inhibition, % at 6.75 µM; HEK293 Gal4-DAX1 luciferase reporter, luminescence; P51843;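 active means inhibition above the mean over all tested compounds plus 3 SD, cut at about 4.2% in these data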;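 further: inhibition shows as a rise in luminescence from relieved DAX1 repression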
Target sequence (P51843 207-470 limits assumed): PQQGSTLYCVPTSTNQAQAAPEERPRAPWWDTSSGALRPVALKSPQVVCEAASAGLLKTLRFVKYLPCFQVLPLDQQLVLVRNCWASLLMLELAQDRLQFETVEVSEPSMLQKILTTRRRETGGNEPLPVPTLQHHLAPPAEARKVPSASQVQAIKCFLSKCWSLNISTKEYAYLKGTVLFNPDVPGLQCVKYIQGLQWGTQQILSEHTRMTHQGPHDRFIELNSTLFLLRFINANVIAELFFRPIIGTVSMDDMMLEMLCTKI
DAX1 inh-2 – inhibitors of DAX1 repression of SF-1 activated StAR promoter. 1.1% of 370,000 active. AID 652010. inhibition, % at 6.8 µM. HEK293T StAR-luciferase reporter, SF-1/DAX-1 repression relief;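 active means inhibition above the mean over all tested compounds plus 3 SD, cut at about 3.6% in these data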;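 further: higher inhibition means more luminescence from relief of DAX-1 repression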
ssDAF12 agonist – activators of S. stercoralis DAF-12 nuclear receptor. activation, % at 6.8 µM. HEK293 ssDAF-12/GRIP1 lit1-tk-luc reporter, luminescence; % of 3 µM dafachronic acid response. 1% of 370,000 active;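 active means activation above the mean over all tested compounds plus 3 SD, cut at about 0.9% in these data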
hcDAF-12 act – H. contortus DAF-12 activation, primary screen. HEK293 hcDAF-12 lit1-tk-luc reporter, luminescence; 0% DMSO, 100% Δ7-dafachronic acid. activation, % at 6.8 µM. 1.4% of 370,000 active;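 active means activation above the mean of all tested compounds plus 3 SD, cut at about 5.5% in these data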
hgDAF12 agonist – activates the H. glycines DAF-12 receptor ligand-binding domain; HEK293 GAL4-hgDAF12 UAS-luciferase reporter, agonist luminescence; normalized to butyrate control; activation, % at 6.8 µM; 1.8% of 370,000 active; AID 687014;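 active means activation above a cutoff set at the mean of all screened compounds plus 3 SD, cut at about 10% in these data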
SMARCA2 activ – activators of SMARCA2 function; 1% of 370,000 active; AID 652017; MG213 cells, MMTV-luciferase reporter, dexamethasone, overnight; activation, % at 9.1 µM; in the data active means activation above about 7.8%
A number is an active result; i = inactive; nt = no result shown. An excerpt weighted towards active compounds, which were near 4.8% of everything screened.

SMILES | DAX1 inh-1 | DAX1 inh-2 | ssDAF12 agonist | hcDAF-12 act | hgDAF12 agonist | SMARCA2 activ
CC(=O)c1c(C)[nH]c(C(=O)Nc2c(C)n(C)n(-c3ccccc3)c2=O)c1C | i | i | i | i | i | i
C/C(=C\C(=O)c1ccccc1)Nc1ccc(O)cc1 | i | i | 1.1 | i | i | i
C(=N\Nc1nc2ccccc2[nH]1)/c1c[nH]c2ccccc12 | i | i | i | i | i | i
COc1ccc(/C=C2\SC(=S)N(CCC(=O)Nc3cccc(O)c3)C2=O)cc1 | 4.8 | i | i | i | i | i
CCNC(=S)N/N=C/c1c(C)nn(-c2cccc(Cl)c2)c1Cl | i | i | i | i | i | i
CCOc1ccc(NC(=O)Cn2cncc2-c2ccc([N+](=O)[O-])cc2)cc1 | i | i | i | i | i | i
O=C(N/N=C/c1cccs1)c1n[nH]c2c1CCCC2 | i | i | i | 5.9 | i | i
O=C(CN1CCc2ccccc21)NC(=O)NCc1ccco1 | i | i | 1.0 | i | i | i
Cc1ccccc1C(=O)Nc1nnc(S(=O)(=O)N2CCCCCC2)s1 | i | i | i | i | i | i
CCN1CCN(c2ccc(NC(=O)c3ccc(Br)o3)cc2)CC1 | i | 3.7 | 1.1 | i | 11 | i
CCN(CC)C(=S)Nc1c(C)n(C)n(-c2ccccc2)c1=O | 4.5 | i | i | i | i | i
O=C(C1CCCCC1)N1CCc2ccccc21 | i | i | i | i | i | i
COc1ccc(-c2nc(=S)c3ccc4ccccc4c3[nH]2)cc1 | i | i | 1.0 | 6.4 | i | i
Cc1cc(C)nc(SCC(=O)N2CCc3ccccc32)n1 | i | 4.3 | i | i | i | i
Cc1cc2c(c(=O)o1)C1(C(=O)N(CC(=O)O)c3ccccc31)C(C#N)=C(N)O2 (centres undefined) | i | i | i | i | i | i
COc1ccccc1C(=O)Nc1ccccc1SC(=O)c1ccccc1OC | 4.3 | i | i | i | i | i
COC(=O)[C@H]1C[C@@]2(O)CN(S(=O)(=O)c3ccc(C)cc3)C[C@@]2(OC(=O)NCc2ccccc2F)C[C@H]1C(=O)OC | i | i | i | i | i | i
COc1ccc(S(=O)(=O)Nc2c(C)nc3nc(C)[nH]n3c2=O)cc1 | i | i | i | i | i | i
Cc1c(Cl)cccc1N1C(=O)c2ccccc2C1=O | i | i | i | i | i | i
O=C(Nc1ccc(Br)cc1)c1cnc[nH]1 | i | i | i | 6.5 | 10.5 | i
COc1cc(O)c(C(CCN2CCCCC2)c2ccc3c(c2)OCO3)c(OC)c1 (centres undefined) | 4.3 | i | i | i | i | i
CC(=O)Nc1ccc(NC(=S)Nc2ccc(Br)cc2)cc1 | i | i | i | i | i | i
COC(=O)c1cc(C(C)=O)c(C)[nH]c1=O | 5.9 | i | i | i | i | i
CC(OC(=O)c1cc2c(s1)CCCCC2)C(=O)NC(N)=O (centres undefined) | i | i | i | i | i | i
CC(NC(=O)Cc1ccccc1[N+](=O)[O-])c1ccccc1 (centres undefined) | nt | i | i | 6.3 | i | i
SMILES | DAX1 inh-1 | DAX1 inh-2 | ssDAF12 agonist | hcDAF-12 act | hgDAF12 agonist | SMARCA2 activ
Cc1cc(=O)[nH]c(N/N=C/c2ccc(N(C)C)cc2)n1 | i | i | i | i | i | i
O=C(COc1ccccc1F)Nc1ccc2c(c1)CCC2 | i | 3.7 | i | i | 15 | i
CC(=O)Nc1nc2cc3c(cc2s1)OCO3 | i | i | i | i | 13.0 | i
Cc1ccc(C(=O)O/N=C(\N)c2ccc(Br)cc2)cc1 | i | i | i | i | i | i
OC(c1ccccc1)(c1nc(-c2ccc3c(c2)OCO3)cs1)C(F)(F)F (centres undefined) | nt | i | i | i | i | i
COc1cccc(-c2csc(NC(C)=O)n2)c1 | i | i | i | i | 11 | i
COc1ccc(Cl)cc1NC(=O)Nc1cccc([N+](=O)[O-])c1C | i | i | i | i | i | i
O=C(N/N=C/c1ccc(OCC(=O)N2CCCCC2)cc1)c1ccccc1O | i | i | 1.7 | i | i | i
O=C1/C(=C/c2cccc(F)c2)CSc2sccc21 | i | i | i | i | i | i
CC(=O)N1CCc2cc(S(=O)(=O)NCC(=O)NCc3ccccc3Cl)ccc21 | i | i | i | i | i | i
CN(C)S(=O)(=O)c1ccc(C(=O)OCCCN=C2NS(=O)(=O)c3ccccc32)cc1 | 4.4 | i | i | i | i | i
COc1ccc(-c2nn3c(-c4ccccn4)nnc3s2)cc1OC | i | i | i | i | i | i
Cc1ccc2nc(-c3ccncc3)c(NC3CCCC3)n2c1 | 5.0 | i | i | i | i | i
COc1ccccc1N1CCN(c2ccc([N+](=O)[O-])cn2)CC1 | i | i | i | i | i | i
Cc1ccc(NC(=O)CNC(=O)c2ccc3c(c2)OCO3)nc1 | i | i | i | i | i | i
COc1ccc(/C(C)=N/NC(=O)CN(c2ccc(OC)cc2)S(=O)(=O)c2ccccc2)cc1 | 4.4 | i | i | i | i | i
Cc1cc(C(=O)NNC(=O)c2cccc([N+](=O)[O-])c2)n[nH]1 | i | i | i | i | i | i
COc1c(OC2OC(C(=O)O)C(O)C(O)C2O)cc(O)c2c(=O)cc(-c3ccccc3)oc12 (centres undefined) | i | i | i | i | i | i
O=C(/C=C/c1ccc(Br)cc1)N1CCN(c2cccc(C(F)(F)F)c2)CC1 | i | i | i | 6.4 | i | i
O=[N+]([O-])c1ccc(C2Nc3cccc4cccc(c34)N2)cc1 | i | i | 1.6 | i | i | i
Cc1ccc(NC(=O)c2ncn(CC(=O)N3CCN(c4ccccn4)CC3)n2)cc1C | i | i | i | i | i | i
CC(=O)ON=C1C=CC(=C(C#N)c2ccccc2)C=C1 | nt | i | i | i | i | i
c1c2c(cc3sc(N4CCCCC4)nc13)OCO2 | i | i | i | 6.0 | i | i
CCN1CCN(CCCNC(=O)c2cc3c(=O)oc4ccc(C)cc4c3s2)CC1 | i | i | i | i | i | i
Clc1ccc(/C=N/Nc2ccccn2)cc1 | i | i | i | i | i | i
O=C(Nc1ccccc1Cl)c1cc(C2CCCN(C(=O)C3CCCCC3)C2)on1 (centres undefined) | nt | i | i | i | i | i
O=C(Nc1ccc2c(c1)OCO2)c1cc2nc(C3CC3)cc(C(F)(F)F)n2n1 | i | nt | nt | nt | nt | nt
Cn1ccsc1=NC(=O)c1cccc(C#N)c1 | 4.5 | i | i | i | i | i

Screens as filed in PubChem.
